Data published in the supplement of paper PMC10849652.
Of roughly 7,900 targets only a part is listed; those with a hit were picked by preference. About 0.6% of all pairs of compound and target were hits.

Compound: c1cn2cc(-c3ccc4cn[nH]c4c3)nc(Nc3ccc(N4CCOCC4)cc3)c2n1 [entospletinib]
Assay: log2 fold change, soluble protein after heating vs DMSO (PISA); higher = thermal stabilisation; K562 cells, 10 uM, 30 min; active = over 0.2 and 3.5 SD of the protein, either way, in both replicates (recomputed)
Summary of the method: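 Soluble protein was defined as the supernatant after 21,000xg for 90 min. It came from K562 cells at 2×10^6 cells/mL given 10 μM compound for 30 min, heated in aliquots for 3 min across 48°C-58°C, pooled, and extracted in PBS with 0.5% NP-40 at 4°C, and was quantified by TMTpro 16plex LC-MS/MS with equalised channel sums. Thermal stability against control samples, from duplicates, is reported as log2 fold change.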

Chain of UniProt O75438 (O75438 whole entry, looked up): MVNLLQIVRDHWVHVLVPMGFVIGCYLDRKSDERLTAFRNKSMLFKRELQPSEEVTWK
Chain of UniProt Q9NRP0 (Q9NRP0 whole entry, looked up): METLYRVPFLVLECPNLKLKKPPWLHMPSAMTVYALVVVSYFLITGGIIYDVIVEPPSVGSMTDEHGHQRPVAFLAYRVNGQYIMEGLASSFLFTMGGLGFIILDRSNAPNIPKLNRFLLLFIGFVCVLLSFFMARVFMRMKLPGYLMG
Chain of UniProt Q69YL0 (Q69YL0 whole entry, looked up): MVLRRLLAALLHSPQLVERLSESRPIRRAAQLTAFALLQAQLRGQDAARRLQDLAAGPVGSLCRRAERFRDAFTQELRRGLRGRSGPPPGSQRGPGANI
Chain of UniProt Q9BUK6 (Q9BUK6 whole entry, looked up): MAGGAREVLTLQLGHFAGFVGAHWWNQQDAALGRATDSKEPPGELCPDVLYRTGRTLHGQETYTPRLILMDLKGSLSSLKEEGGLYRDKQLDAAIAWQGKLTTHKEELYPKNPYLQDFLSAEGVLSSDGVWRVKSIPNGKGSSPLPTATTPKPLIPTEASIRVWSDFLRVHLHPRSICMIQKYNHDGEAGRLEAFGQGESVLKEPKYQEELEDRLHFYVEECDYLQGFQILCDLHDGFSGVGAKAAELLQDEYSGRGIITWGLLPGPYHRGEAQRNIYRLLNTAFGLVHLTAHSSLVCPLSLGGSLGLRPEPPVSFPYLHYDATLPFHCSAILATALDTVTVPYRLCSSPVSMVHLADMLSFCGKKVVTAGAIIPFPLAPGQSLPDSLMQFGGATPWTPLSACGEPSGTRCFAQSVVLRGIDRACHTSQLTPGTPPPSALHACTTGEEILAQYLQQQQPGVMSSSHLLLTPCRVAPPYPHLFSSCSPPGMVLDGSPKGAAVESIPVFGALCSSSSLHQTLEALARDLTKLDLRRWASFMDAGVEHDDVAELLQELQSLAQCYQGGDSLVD
Chain of UniProt Q8N6M0 (Q8N6M0 whole entry, looked up): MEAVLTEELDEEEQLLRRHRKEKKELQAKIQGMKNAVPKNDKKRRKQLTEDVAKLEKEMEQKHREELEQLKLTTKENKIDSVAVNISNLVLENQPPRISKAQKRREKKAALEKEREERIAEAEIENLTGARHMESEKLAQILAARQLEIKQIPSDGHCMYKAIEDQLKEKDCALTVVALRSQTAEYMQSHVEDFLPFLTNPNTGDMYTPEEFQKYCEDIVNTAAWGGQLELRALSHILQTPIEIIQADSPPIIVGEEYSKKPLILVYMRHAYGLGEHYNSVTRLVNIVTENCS
Chain of UniProt Q12769 (Q12769 whole entry, looked up): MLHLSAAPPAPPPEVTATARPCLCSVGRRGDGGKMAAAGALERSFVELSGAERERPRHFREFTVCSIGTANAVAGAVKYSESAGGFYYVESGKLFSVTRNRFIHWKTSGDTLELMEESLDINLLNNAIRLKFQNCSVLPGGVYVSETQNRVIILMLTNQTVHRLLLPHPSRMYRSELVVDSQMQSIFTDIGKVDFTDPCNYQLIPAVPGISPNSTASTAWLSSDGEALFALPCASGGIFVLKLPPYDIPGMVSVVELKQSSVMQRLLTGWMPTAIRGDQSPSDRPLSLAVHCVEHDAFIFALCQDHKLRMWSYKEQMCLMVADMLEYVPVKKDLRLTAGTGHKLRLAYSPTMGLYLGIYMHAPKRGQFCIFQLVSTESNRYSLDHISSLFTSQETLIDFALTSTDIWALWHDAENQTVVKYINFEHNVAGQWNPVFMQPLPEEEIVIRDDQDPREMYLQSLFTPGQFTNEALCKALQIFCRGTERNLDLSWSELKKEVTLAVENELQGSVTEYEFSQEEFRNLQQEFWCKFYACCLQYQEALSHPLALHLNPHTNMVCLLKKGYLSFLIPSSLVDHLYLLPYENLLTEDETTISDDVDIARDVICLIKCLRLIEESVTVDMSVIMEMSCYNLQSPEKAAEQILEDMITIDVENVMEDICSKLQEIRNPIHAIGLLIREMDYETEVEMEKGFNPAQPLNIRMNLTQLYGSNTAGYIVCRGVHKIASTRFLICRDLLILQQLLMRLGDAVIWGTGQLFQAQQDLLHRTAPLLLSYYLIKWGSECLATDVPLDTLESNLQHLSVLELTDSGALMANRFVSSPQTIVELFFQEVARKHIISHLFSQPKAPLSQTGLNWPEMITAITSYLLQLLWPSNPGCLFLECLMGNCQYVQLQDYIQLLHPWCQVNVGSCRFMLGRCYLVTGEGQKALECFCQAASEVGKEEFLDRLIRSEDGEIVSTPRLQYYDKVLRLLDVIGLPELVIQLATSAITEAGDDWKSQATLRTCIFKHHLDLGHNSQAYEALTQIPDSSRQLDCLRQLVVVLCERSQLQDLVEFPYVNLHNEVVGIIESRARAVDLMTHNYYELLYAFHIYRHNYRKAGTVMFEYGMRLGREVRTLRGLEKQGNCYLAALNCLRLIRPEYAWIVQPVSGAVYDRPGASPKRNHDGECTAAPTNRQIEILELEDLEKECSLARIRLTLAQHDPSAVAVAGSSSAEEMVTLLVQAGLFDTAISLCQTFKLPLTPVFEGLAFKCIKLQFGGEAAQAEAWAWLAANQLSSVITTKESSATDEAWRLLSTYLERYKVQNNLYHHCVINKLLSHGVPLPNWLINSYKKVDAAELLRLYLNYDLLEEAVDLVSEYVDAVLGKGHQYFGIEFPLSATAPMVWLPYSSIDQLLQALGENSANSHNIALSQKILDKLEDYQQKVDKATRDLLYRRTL
Chain of UniProt Q7Z3U7 (Q7Z3U7 whole entry, looked up): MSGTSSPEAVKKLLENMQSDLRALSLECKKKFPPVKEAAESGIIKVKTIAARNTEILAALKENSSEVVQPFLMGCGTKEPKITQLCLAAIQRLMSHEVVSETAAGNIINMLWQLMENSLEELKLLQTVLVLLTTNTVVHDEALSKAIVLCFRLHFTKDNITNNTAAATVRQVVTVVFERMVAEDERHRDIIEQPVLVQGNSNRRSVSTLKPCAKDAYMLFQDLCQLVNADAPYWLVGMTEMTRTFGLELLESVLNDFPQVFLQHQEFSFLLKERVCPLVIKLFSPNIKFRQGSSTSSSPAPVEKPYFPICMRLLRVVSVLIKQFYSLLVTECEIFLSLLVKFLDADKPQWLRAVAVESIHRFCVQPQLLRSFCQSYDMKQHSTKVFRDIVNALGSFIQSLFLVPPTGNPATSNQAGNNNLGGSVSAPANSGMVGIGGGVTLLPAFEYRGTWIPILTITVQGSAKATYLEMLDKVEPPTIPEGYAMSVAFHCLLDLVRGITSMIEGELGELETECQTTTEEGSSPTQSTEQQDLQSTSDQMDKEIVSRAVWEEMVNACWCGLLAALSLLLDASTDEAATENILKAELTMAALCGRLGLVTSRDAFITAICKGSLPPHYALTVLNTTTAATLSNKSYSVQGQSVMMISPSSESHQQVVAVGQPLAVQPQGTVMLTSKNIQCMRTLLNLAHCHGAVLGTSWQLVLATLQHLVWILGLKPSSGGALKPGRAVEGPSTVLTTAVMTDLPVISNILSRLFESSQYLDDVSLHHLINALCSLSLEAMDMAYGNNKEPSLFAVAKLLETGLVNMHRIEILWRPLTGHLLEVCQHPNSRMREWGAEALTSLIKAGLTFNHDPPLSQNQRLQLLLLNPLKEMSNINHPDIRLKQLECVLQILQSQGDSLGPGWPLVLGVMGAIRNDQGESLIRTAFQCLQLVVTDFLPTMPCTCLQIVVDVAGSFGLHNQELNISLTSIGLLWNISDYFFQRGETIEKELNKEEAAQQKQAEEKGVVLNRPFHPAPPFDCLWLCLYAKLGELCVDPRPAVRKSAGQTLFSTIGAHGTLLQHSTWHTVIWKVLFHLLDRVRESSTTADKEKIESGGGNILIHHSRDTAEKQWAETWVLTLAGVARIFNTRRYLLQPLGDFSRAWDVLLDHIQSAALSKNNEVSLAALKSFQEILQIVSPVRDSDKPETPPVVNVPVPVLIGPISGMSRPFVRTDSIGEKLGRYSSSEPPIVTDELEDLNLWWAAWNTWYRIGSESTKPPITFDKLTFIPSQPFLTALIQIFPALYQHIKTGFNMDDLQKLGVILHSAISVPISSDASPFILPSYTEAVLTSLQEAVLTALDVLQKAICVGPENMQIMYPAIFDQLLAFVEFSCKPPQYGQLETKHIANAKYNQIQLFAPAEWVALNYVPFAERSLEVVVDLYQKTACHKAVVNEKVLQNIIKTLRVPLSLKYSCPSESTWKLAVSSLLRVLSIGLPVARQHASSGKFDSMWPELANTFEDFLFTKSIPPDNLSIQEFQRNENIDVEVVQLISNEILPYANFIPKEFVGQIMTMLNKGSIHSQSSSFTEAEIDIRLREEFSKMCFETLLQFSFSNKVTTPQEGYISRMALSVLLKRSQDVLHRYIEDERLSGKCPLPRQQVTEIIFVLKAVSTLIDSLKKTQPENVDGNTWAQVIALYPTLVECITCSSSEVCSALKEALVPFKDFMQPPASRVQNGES
Chain of UniProt O14950 (O14950 whole entry, looked up): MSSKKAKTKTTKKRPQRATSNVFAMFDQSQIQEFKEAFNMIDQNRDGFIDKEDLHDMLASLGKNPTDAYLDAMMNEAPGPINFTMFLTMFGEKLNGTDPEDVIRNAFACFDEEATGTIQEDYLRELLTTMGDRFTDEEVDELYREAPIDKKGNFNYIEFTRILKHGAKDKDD
Chain of UniProt Q16621 (Q16621 whole entry, looked up): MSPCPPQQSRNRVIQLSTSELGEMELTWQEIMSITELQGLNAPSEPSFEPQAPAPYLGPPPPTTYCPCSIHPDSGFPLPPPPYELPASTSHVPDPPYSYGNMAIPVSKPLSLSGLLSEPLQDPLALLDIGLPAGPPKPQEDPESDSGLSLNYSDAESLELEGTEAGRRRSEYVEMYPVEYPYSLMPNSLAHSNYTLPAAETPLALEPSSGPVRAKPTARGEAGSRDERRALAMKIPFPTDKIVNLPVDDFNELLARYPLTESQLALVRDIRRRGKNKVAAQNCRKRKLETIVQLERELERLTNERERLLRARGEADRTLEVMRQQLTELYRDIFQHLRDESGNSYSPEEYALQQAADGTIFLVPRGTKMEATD

log2 fold change, inactive:
MRPS22 (UniProt P82650) 0.057, NDUFB1 (UniProt O75438) 0.017, MLST8 (UniProt Q9BVC4) -0.06, MYL12B (UniProt O14950) -0.03, NCBP2AS2 (UniProt Q69YL0) -0.017, NBN (UniProt O60934) 0.009, NDUFA12 (UniProt Q9UI09) -0.025, NCKAP1 isoform 2 (UniProt Q9Y2A7) -0.041, NDUFS7 (UniProt O75251) 0.006, MOV10 (UniProt Q9HCE1) 0.14, MRPS18B (UniProt Q9Y676) 0.028, MRPS6 (UniProt P82932) 0.046, NARS2 (UniProt Q96I59) -0.01, NUP205 (UniProt Q92621) -0.041, NR2C2AP isoform 2 (UniProt Q86WQ0) 0.004, NFE2 (UniProt Q16621) -0.055, OSTC (UniProt Q9NRP0) 0.034, NUDT6 (UniProt P53370) 0.127, MON2 isoform 5 (UniProt Q7Z3U7) 0.014, OGFOD2 (UniProt Q6N063) -0.003, OTUD6B (UniProt Q8N6M0) -0.028, NFATC3 (UniProt Q12968) 0.153, MSTO1 (UniProt Q9BUK6) -0.068, NDUFS8 (UniProt O00217) -0.012, MRPS25 (UniProt P82663) 0.029, MTOR (UniProt P42345) -0.012, NUP160 (UniProt Q12769) 0.03, NMNAT1 (UniProt Q9HAN9) 0.084, OSBPL3 (UniProt Q9H4L5) 0.171, NCAPD2 (UniProt Q15021) 0.031, MTMR14 (UniProt Q8NCE2) -0.061, MKNK1 (UniProt Q9BUB5) 0.01, MTHFD1 (UniProt P11586) 0.055, MYH11 isoform 2 (UniProt P35749) -0.047
